This assay concerns the target T1, Methionyl-tRNA synthetase, putative (Leishmania donovani (strain BPK282A1)) (UniProt E9BF75).
T1 sequence (whole entry): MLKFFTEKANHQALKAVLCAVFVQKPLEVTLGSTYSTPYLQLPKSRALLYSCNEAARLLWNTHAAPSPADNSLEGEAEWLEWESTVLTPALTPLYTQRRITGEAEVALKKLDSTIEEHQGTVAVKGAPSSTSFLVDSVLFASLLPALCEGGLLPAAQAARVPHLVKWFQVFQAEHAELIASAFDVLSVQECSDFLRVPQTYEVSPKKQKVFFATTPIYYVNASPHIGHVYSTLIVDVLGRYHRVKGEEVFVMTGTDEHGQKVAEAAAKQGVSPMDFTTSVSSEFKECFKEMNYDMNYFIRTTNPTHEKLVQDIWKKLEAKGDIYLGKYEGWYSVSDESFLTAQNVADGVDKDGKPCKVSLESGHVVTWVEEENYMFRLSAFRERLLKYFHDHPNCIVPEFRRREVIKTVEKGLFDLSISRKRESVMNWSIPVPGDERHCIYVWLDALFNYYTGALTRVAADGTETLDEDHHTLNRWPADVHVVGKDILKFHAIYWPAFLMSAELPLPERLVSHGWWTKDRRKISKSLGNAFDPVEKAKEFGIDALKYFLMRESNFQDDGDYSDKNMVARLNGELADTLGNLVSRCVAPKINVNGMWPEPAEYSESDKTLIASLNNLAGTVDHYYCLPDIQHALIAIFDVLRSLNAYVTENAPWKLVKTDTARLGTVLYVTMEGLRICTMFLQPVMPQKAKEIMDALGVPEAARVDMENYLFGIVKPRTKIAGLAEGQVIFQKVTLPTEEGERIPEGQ
Nature of the assay: Leishmania donovani Methionine tRNA synthetase (LdMetRS):v7. Dose response assay. In kind it is functional. Also on record: conc 80 nM, time 150 minutes.

For the molecule `C[C@@H](CO)Nc1ccnc(Nc2cccc(C(F)(F)F)c2)n1`, the PXC50 is 4.29 (BOTTOM 1.593845471, HILLSLOPE 0.816282678, MAX_EFFECT 64.11214953, TOP 100.0); 4.3 (BOTTOM 3.003400849, HILLSLOPE 0.886139555, MAX_EFFECT 64.25619835, TOP 100.0); 4.26 (BOTTOM -0.445089983, HILLSLOPE 0.824021196, MAX_EFFECT 60.35242291, TOP 100.0).

Consider `O=S(=O)(NCC1CC1)c1cccnc1Nc1cccc(C(F)(F)F)c1`, for which the PXC50 runs as follows: (MAX_EFFECT 6.072106262) less than 4; (MAX_EFFECT 13.21585903) less than 4; (MAX_EFFECT 16.32231405) less than 4.

As to `Cc1cnn(CC2CN(Cc3nc(C)c4ccccc4n3)CCO2)c1` (stereo not drawn), the PXC50 runs as follows: (MAX_EFFECT 29.53020134) less than 4; (MAX_EFFECT 39.58333333) less than 4; (MAX_EFFECT 44.19410745) less than 4.

As for `Cc1nc(CN(C)C(=O)c2ccc(Cn3cnnn3)cc2)cs1`, the PXC50 (MAX_EFFECT 1.360544218) was less than 4, the PXC50 (MAX_EFFECT 4.347826087) is less than 4 and the PXC50 (MAX_EFFECT 4.72854641) was less than 4.

As for `Cn1ncc2c(NCCO)nc(NCCS(C)(=O)=O)nc21`, the PXC50 reads like this: (MAX_EFFECT 5.936073059) less than 4; (MAX_EFFECT 10.75471698) less than 4; (MAX_EFFECT 32.3699422) less than 4.

For `NS(=O)(=O)c1cccnc1Nc1cc(F)cc(C(F)(F)F)c1`, the PXC50 is less than 4 (MAX_EFFECT 3.956834532), less than 4 (MAX_EFFECT 8.551068884) and less than 4 (MAX_EFFECT 8.583690987).

Take `CCCCOC(=O)CNc1nc(Nc2ccc(F)c(F)c2)nc2c1cnn2C`: the PXC50 was less than 4 (MAX_EFFECT 18.05225653), less than 4 (MAX_EFFECT 18.45493562) and less than 4 (MAX_EFFECT 25.28301887).

In the case of `O=S(=O)(NCCSc1nccn1C1CC1)c1ccccc1`, the PXC50 is less than 4 (MAX_EFFECT 2.721088435), less than 4 (MAX_EFFECT 2.898550725) and less than 4 (MAX_EFFECT 8.23117338).

For `NS(=O)(=O)c1ccc(Nc2ncccc2S(N)(=O)=O)cc1`, the PXC50 is, setting by setting: (MAX_EFFECT 6.072106262) less than 4; (MAX_EFFECT 13.21585903) less than 4; (MAX_EFFECT 15.90909091) less than 4.

Take `Cc1ncc(CCNc2nc(Nc3ccc(F)c(F)c3)nc3c2cnn3C)s1`: the PXC50 is less than 4 (MAX_EFFECT 15.8490566), less than 4 (MAX_EFFECT 21.03004292) and less than 4 (MAX_EFFECT 21.85273159).

Regarding `CN(C)c1nc(N(C)C)c2cnn(C)c2n1`, the PXC50 runs as follows: (MAX_EFFECT 10.25145068) less than 4; (MAX_EFFECT 21.69421488) less than 4; (MAX_EFFECT 22.46696035) less than 4.

Turning to `CC(C)C[C@H](N)COc1cccc(F)c1Oc1cccc(Cl)c1`, the PXC50 was 4.36 (BOTTOM 6.91310013, HILLSLOPE 1.495350679, MAX_EFFECT 83.36221837, TOP 100.0); 4.33 (BOTTOM 8.664927698, HILLSLOPE 1.748800753, MAX_EFFECT 77.85234899, TOP 95.40759793); 4.34 (BOTTOM 9.147353303, HILLSLOPE 1.551603339, MAX_EFFECT 81.25, TOP 100.0); 4.29 (BOTTOM -0.863158235, HILLSLOPE 2.70922767, MAX_EFFECT 71.29186603, TOP 83.59060963); 4.35 (BOTTOM -4.44021311, HILLSLOPE 1.559741226, MAX_EFFECT 77.3512476, TOP 100.0).

For the molecule `CN(CCN)c1nc(Nc2ccc(F)c(F)c2)nc2c1cnn2C`, the PXC50 runs as follows: (BOTTOM 2.133170856, HILLSLOPE 1.093077372, MAX_EFFECT 77.62557078, TOP 100.0) 4.41; (BOTTOM 3.57857286, HILLSLOPE 1.096477566, MAX_EFFECT 74.90566038, TOP 102.700119) 4.36; (BOTTOM 5.354463627, HILLSLOPE 0.967320352, MAX_EFFECT 79.31688805, TOP 100.0) 4.54.

Regarding `Cn1ncc2c(N3CCC[C@H]3CO)nc(Nc3ccc(F)c(F)c3)nc21`, the PXC50 was determined as 5.05 (BOTTOM 3.354874327, HILLSLOPE 0.975942115, MAX_EFFECT 81.27853881, TOP 88.63537555); 5.05 (BOTTOM 5.651213015, HILLSLOPE 1.001049773, MAX_EFFECT 83.58490566, TOP 90.01230887); 5.23 (BOTTOM 9.222423555, HILLSLOPE 1.183933311, MAX_EFFECT 81.21442125, TOP 84.5225205).

Take `OCCCNc1ccnc(Nc2cccc(C(F)(F)F)c2)n1`: the PXC50 is 4.16 (BOTTOM -1.471323434, HILLSLOPE 0.842843203, MAX_EFFECT 51.77570093, TOP 92.13190163); 4.09 (BOTTOM -3.274011796, HILLSLOPE 1.62633592, MAX_EFFECT 57.93991416, TOP 100.0); less than 4 (MAX_EFFECT 49.40617577).

`Cn1ncc2c(NC3CCCCC3O)nc(Nc3ccc(F)c(F)c3)nc21` (stereo not drawn) displayed a PXC50 (BOTTOM -1.097292769, HILLSLOPE 1.183920675, MAX_EFFECT 57.48218527, TOP 58.96974935) of 5.31; a PXC50 (BOTTOM -1.326166196, HILLSLOPE 1.398612708, MAX_EFFECT 60.37735849, TOP 61.95804926) of 5.4; a PXC50 (BOTTOM -2.072986449, HILLSLOPE 1.170002512, MAX_EFFECT 60.08583691, TOP 62.14142479) of 5.35.

Turning to `N[C@@H]1c2ccccc2C2(CCN(c3cnc4ccccc4n3)CC2)[C@H]1O`, the PXC50 is 4.02 (BOTTOM 0.263751901, HILLSLOPE 1.516790173, MAX_EFFECT 51.81975737, TOP 100.0); 4.24 (BOTTOM -0.439515819, HILLSLOPE 1.13741317, MAX_EFFECT 66.44295302, TOP 100.0); 4.32 (BOTTOM -1.864115217, HILLSLOPE 1.086184415, MAX_EFFECT 68.05555556, TOP 100.0).
